Laboratory results taken from PubChem BioAssay.
The source made the active and inactive calls.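 Rule for the calls, unless noted: active = fluorescence slope after compound addition differing from the mean of all screened samples at 99.7% confidence, in either direction; inactive = the rest.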

What was measured:
[1] = inhibitors of TNFa-induced NFkB p65 translocation, primary screen, imaging, HUVEC, MLSMR starter and 10KST1 sets (AID 438;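 active = inhibition above 20% together with a positive visual image hit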;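 note: compound added about 3h40 before a 20 min TNFalpha stimulation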;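 for inhibition: signal is the nuclear over cytoplasmic p65 intensity ratio per well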); conditions: HUVEC TNFa-induced p65 nuclear translocation; cell count: measured here: nuclei count (cytotoxicity indicator), at 2.08 µM; inhibition: at 2 µM, stronger effect = higher value, 0% TNFa-plus-vehicle, 100% no-TNFa wells
[2] = inhibitors of mutant huntingtin aggregation, primary screen, imaging, exon1htt(103Q)mCFP cells, high-content imaging (AID 483;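 active = visual image review flags a hit and inhibition of aggregation exceeds 20%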;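 note: compound exposure lasted 3 days before fixation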;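 for nuclei count: percent of the per-plate median nuclei count of sample wells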); conditions: exon1htt(103Q)mCFP cell line, aggregate imaging, at 2 µM; inhibition of aggregation: stronger effect = higher value; nuclei count: measured here: cell count, toxicity
[3] = inhibitors of E-selectin induction by TNFa, primary screen, imaging, HUVEC, immunofluorescence, MLSMR starter and 10KST1 sets (AID 487;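 active = visually confirmed hit in the image check and inhibition above 20%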;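 for inhibition: signal is fraction of cell area covered by stained E-selectin grains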;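 for nuclei count: 100% = median nuclei count of all wells on the same plate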); conditions: HUVEC TNFalpha-induced E-selectin immunofluorescence imaging, at 2 µM; inhibition: stronger effect = higher value; nuclei count: measured here: cell number, toxicity
[4] = biological target: Voltage-gated potassium channel subunit beta-2 (Rattus norvegicus) (UniProt P62483); assay: KvBeta enzyme negative modulators, primary screen, biochemical, NADPH fluorescence (AID 622;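 active = fluorescence slope higher than the sample average by over 3 SD, cut at about -0.22 in these data, passing the limit was not always enough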;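 note: slope of raw intensity against log time taken from 70 to 1610 s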); conditions: recombinant KvBeta, 4-cyanobenzaldehyde reduction, at 10 µM, stronger effect = higher value
Voltage-gated potassium channel subunit beta-2 (Rattus norvegicus), sequence (P62483 whole entry, looked up): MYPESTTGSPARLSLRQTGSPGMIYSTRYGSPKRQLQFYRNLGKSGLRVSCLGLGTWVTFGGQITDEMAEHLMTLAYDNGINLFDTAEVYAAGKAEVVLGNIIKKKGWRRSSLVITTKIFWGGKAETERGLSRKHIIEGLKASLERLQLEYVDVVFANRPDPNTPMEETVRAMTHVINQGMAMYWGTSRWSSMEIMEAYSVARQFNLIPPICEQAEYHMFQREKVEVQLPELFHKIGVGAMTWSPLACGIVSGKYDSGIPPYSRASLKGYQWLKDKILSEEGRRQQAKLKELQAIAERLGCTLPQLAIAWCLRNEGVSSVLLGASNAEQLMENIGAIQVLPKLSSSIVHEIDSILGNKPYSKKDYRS

[5] = biological target: Voltage-gated potassium channel subunit beta-2 (Rattus norvegicus) (UniProt P62483); assay: KvBeta positive modulators, primary screen, biochemical, NADPH fluorescence (AID 623;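 active = NADPH fluorescence slope more negative than the mean of all samples by about 3 SD, 99.7% confidence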;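 note: fluorescence intensity change per second fitted from 20 to 320 s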); conditions: Recombinant KvBeta, NADPH fluorescence decrease slope, 10 min; at 10 µM; stronger effect = lower value
[6] = biological target: Alpha-2C adrenergic receptor (Homo sapiens) (UniProt P18825); assay: modulators of alpha2C/GIRK thallium flux, primary screen, cell-based, HEK293 alpha2C/GIRK1/2 (AID 624); conditions: thallium flux BTC fluorescence, at 10 µM, actives lie on both sides;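 note: slope of fluorescence ratio to pre-addition baseline per second over 15 to 24 s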
Alpha-2C adrenergic receptor (Homo sapiens), sequence (P18825 whole entry, looked up): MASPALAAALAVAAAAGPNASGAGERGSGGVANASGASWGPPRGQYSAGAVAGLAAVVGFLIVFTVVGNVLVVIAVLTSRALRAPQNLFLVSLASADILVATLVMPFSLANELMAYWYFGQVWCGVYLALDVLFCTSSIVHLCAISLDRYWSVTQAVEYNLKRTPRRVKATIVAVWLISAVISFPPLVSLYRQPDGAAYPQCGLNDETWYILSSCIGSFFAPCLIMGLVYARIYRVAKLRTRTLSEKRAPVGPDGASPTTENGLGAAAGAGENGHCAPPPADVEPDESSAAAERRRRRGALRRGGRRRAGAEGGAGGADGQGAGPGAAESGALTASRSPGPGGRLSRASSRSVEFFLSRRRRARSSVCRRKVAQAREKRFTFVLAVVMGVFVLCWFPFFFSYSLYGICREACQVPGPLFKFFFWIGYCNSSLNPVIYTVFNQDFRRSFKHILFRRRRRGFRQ

[7] = inhibitors of Sendai virus-induced IRF3 signaling, primary screen, TLR/RLR signaling modifier project, cell-based, Sendai virus stimulus, luciferase, 10K MLSCN set (AID 602276;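 active = inhibition at or above 50% at 10 µM; inactive = inhibition below 50%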;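 note: firefly luciferase from ISG56 promoter only with Renilla not read in this screen; 0% = Sendai virus plus DMSO and 100% = medium plus DMSO without virus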); conditions: HEK293 RL24 IRF3 luciferase reporter, at 10 µM, stronger effect = higher value
[8] = inhibitors of poly I:C-induced TLR3 signaling, primary screen, cell-based, poly I:C stimulus, luciferase, 10K MLSCN set (AID 602277;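 active = inhibition of the reporter signal at or above 50%; inactive = inhibition below 50%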); conditions: HEK293-TLR3 RL24 IRF3 luciferase reporter, at 10 µM, stronger effect = higher value

SMILES | cell count [1] | inhibition [1] | inhibition of aggregation [2] | nuclei count [2] [%] | inhibition [3] | nuclei count [3] [%] | fluorescence slope [4] | NADPH fluorescence slope [5] | slope [6] | inhibition [7] | inhibition [8]
COc1ccc(NC(=O)CSc2nnc(Cc3cccn3C)n2-c2ccc(F)cc2)cc1OC | 541 | -1.3% (inactive) | -0.2% (inactive) | 92.7 | -59.2% (inactive) | 118 | -0.588 (inactive) | -2.4e-05 (inactive) | 0.00584 (inactive) | 12.2% (inactive) | 27.1% (inactive)
O=C(CN1c2cccc3cccc(c23)S1(=O)=O)N1CCOCC1 | 253 | -5.5% (inactive) | 16% (inactive) | 83 | -59.8% (inactive) | 101 | -0.189 (inactive) | -1.8e-05 (inactive) | 0.00514 (inactive) | 17% (inactive) | 13.6% (inactive)
c1ccc(-c2cnc(CSc3ncnc4sccc34)o2)cc1 | 308 | 2.9% (inactive) | 27.8% (inactive) | 86.4 | -7.2% (inactive) | 109 | -0.272 (inactive) | -1.7e-05 (inactive) | 0.00879 (inactive) | -9.6% (inactive) | -51.1% (inactive)
CC(=O)Nc1ccc(S(=O)(=O)Nc2nc3c(s2)CCCC3)cc1 | 638 | -2.1% (inactive) | 41.1% (inactive) | 95.3 | -46.9% (inactive) | 108 | -0.54 (inactive) | -4.4e-05 (inactive) | 0.00526 (inactive) | 5.19% (inactive) | -2.08% (inactive)
O=C(CCNC(=O)c1ccc(Br)o1)NC1CCCC1 | 507 | -18.2% (inactive) | 35.3% (inactive) | 77.7 | -29.9% (inactive) | 87.3 | -0.365 (inactive) | -5e-05 (inactive) | 0.00549 (inactive) | 14.4% (inactive) | 13.1% (inactive)
COc1ccc(OCc2nc(C#N)c(N3CCN(c4ccc(OC)cc4)CC3)o2)cc1 | 479 | 2.9% (inactive) | -2.2% (inactive) | 73.6 | 15.1% (inactive) | 89.2 | -0.421 (inactive) | 2.3e-05 (inactive) | 0.0041 (inactive) | -5.28% (inactive) | 3.87% (inactive)
O=C(c1ccc(CNS(=O)(=O)c2cccc(C(F)(F)F)c2)cc1)N1CCOCC1 | 237 | 11.8% (inactive) | -1.6% (inactive) | 80 | 14.7% (inactive) | 97.4 | -0.387 (inactive) | -3.8e-05 (inactive) | 0.00478 (inactive) | 14.8% (inactive) | 16.9% (inactive)
Cc1c(C)[n+](=O)c2c(n1[O-])CCCCC2 | 545 | -27.9% (inactive) | 10.6% (inactive) | 81.3 | 36.9% (inactive) | 63.9 | -0.491 (inactive) | -4.7e-05 (inactive) | 0.00652 (inactive) | -0.779% (inactive) | 22.1% (inactive)
CC1CCN(C(=O)CSc2nnc(Cc3cc(=O)[nH]c(=O)[nH]3)n2-c2ccc(Cl)cc2)CC1 | 713 | -6.3% (inactive) | 14.9% (inactive) | 87.4 | 1.4% (inactive) | 105 | -0.602 (inactive) | -8.2e-06 (inactive) | 0.00679 (inactive) | -3.8% (inactive) | 16.5% (inactive)
O=C(Nc1cccc(F)c1)C1C2C=CC3(CN(CCCN4CCOCC4)C(=O)C13)O2 (stereo not given) | 661 | -5.5% (inactive) | -27.1% (inactive) | 118 | -75.2% (inactive) | 116 | -0.548 (inactive) | -3.3e-05 (inactive) | 0.00626 (inactive) | -14.3% (inactive) | 12.3% (inactive)
Cc1ccccc1-n1nnc2c(=O)oc3ccccc3c21 | 345 | -1.6% (inactive) | 20.9% (inactive) | 98.5 | -83% (inactive) | 96.8 | -0.347 (inactive) | -3.7e-05 (inactive) | 0.00409 (inactive) | 12.8% (inactive) | 26.7% (inactive)
CCCCCn1c(N2CCN(Cc3ccccc3)CC2)nc2c1c(=O)[nH]c(=O)n2C | 675 | 1.9% (inactive) | -11.5% (inactive) | 101 | -13.6% (inactive) | 107 | -0.625 (inactive) | -2.8e-05 (inactive) | 0.0038 (inactive) | 14.2% (inactive) | 16.8% (inactive)
CCCCn1nnc(NC(=O)Cc2ccc(Cl)cc2)n1 | 618 | 7.7% (inactive) | 23.9% (inactive) | 91.6 | -66% (inactive) | 106 | -0.44 (inactive) | -6.8e-05 (inactive) | 0.00393 (inactive) | 1.51% (inactive) | 19.5% (inactive)
COc1ccc(S(=O)(=O)Nc2ccc(F)c(F)c2)cc1Cl | 723 | 8.5% (inactive) | 5.1% (inactive) | 102 | -8.3% (inactive) | 98.5 | -0.496 (inactive) | -1.9e-05 (inactive) | 0.0057 (inactive) | 8.01% (inactive) | 31.5% (inactive)
CCOc1ccc(-n2cc(C(=O)N3CCN(C)CC3)c3cc(OC)c(OC)cc3c2=O)cc1 | 393 | 8.8% (inactive) | 0.2% (inactive) | 99.4 | -54.1% (inactive) | 121 | -0.524 (inactive) | 1.6e-05 (inactive) | 0.007 (inactive) | -29.8% (inactive) | -2.36% (inactive)
COc1cccc(N2CCN(Cc3cccnc3)CC2)c1 | 621 | -1% (inactive) | -21.4% (inactive) | 96.6 | 15.6% (inactive) | 87.2 | -0.364 (inactive) | -6e-05 (inactive) | 0.00629 (inactive) | 6.56% (inactive) | 11.4% (inactive)
COc1ccc(-c2noc(CN(C(=O)C(C)(C)C)C(C)C)n2)cc1 | 420 | 5% (inactive) | 10.8% (inactive) | 93 | -73% (inactive) | 117 | -0.43 (inactive) | -5.1e-05 (inactive) | 0.00416 (inactive) | -16.3% (inactive) | -34% (inactive)
C=CCn1c(SCc2cccc(C#N)c2)nnc1-c1ccccc1O | 658 | -2.3% (inactive) | 5.6% (inactive) | 102 | -18.9% (inactive) | 110 | -0.574 (inactive) | 1.6e-05 (inactive) | 0.00698 (inactive) | 27.6% (inactive) | 46% (inactive)
COc1ccccc1NC(=O)CSc1nnc(-c2ccncc2)n1CC1CCCO1 (stereo not given) | 626 | 20.6% (inactive) | -8.1% (inactive) | 92.8 | 25.2% (inactive) | 100 | -0.462 (inactive) | -1.1e-06 (inactive) | 0.00619 (inactive) | 14.4% (inactive) | 98.5% (active)
Cc1cccc(NC(=O)c2cc(NC(=O)c3ccco3)ccc2N2CCCCC2)c1 | 635 | -3.9% (inactive) | -3.7% (inactive) | 113 | -48.5% (inactive) | 107 | -0.52 (inactive) | -1.8e-05 (inactive) | 0.0032 (inactive) | 8.72% (inactive) | 8.79% (inactive)
